Compound activity deposited in PubChem BioAssay by National Center for Advancing Translational Sciences (NCATS).
LASV entry inh – Lassa virus entry inhibition | 300,000 compounds, 1.2% hits | AID 540256 | Potency, µM (series often up to 37.9 µM), hits mostly inhibitors | Lassa virus pseudotype entry inhibition, cell reporter; calls by dose curve; tested in HEK293 cells; also: nearly all actives have a fitted effect of over 50% in size
SARS PLpro yeast – blocks SARS-CoV papain-like protease in a yeast assay; 330,000 compounds, 0.19% hits; S. cerevisiae expressing SARS-CoV PLpro, growth rescue; Potency, µM (titrated, usually from 32.9 µM), usual class: activators; calls by dose curve; also: nearly all actives have a fitted effect of over 55% in size
FMDV antiviral – antivirals against foot and mouth disease virus; Potency, µM (titrated, usually from 57.9 µM), most hits filed as inhibitors; 410,000 compounds, 1.2% hits; FMDV antiviral cell-based qHTS; AID 1159524; calls by dose curve; tested in HEK293T cells; also: read-out not given here; nearly all actives have a fitted effect of over 45% in size
HCV inh – HCV inhibition; Huh7.5.1 HCVcc-Cre infection, luciferase reporter, 44 h; Potency, µM (titrated, usually from 41.8 µM), hits mostly inhibitors; 340,000 compounds, 3.4% hits; AID 651820; active = well fitted inhibition curve with a large enough effect; inconclusive = small, poorly fitted or top-dose-only effect, or another doubt; inactive = no such curve, though single readings can be large or run the other way
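Whole-lifecycle infectious HCVcc-Cre system; cells 1,000/well, compound then virus (~0.5 moi) added 4 h after plating, 44 h culture. Luciferase read 15 sec following 15 min substrate incubation, room temp.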
HCMV antiviral – blocks human cytomegalovirus replication | HFF cells, HCMV-luciferase reporter, 72 h; stronger effect = lower value | activity change, negative = inhibition, % at 57.5 µM | 410,000 compounds, 4.5% hits; in the data active = activity change below about -60%; inconclusive = no clear call, values can overlap the other calls; inactive = above about -39%
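Screen run at 2 compound doses on HFFs infected with reporter HCMV, MOI 1 PFU/cell. Luciferase activity from cell lysates at 72 h post infection gave inhibition relative to buffer-only and Salinomycin wells.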
MARV entry inh – Marburg virus entry inhibition; Marburg virus pseudotyped entry inhibition, cell reporter; Potency, µM (doses to about 37.8 µM), actives largely listed as inhibitors; 300,000 compounds, 1.8% hits; AID 540276; calls by dose curve; tested in HEK293 cells
Hits are given with their value. Compounds with a hit are over-represented: about 8% of the library has one in this group of screens.

What do the screens show for `CCCCNc1nc2c(S(=O)(=O)c3ccc(Br)cc3)nnn2c2ccsc12`?
LASV entry inh: inactive; FMDV antiviral: inactive; HCMV antiviral: inactive

Results for CSc1ccc(NC(=O)NCCCN2CCC(Cc3ccccc3)CC2)cc1 ?
SARS PLpro yeast: inactive; FMDV antiviral: inactive; HCV inh: 10µM; HCMV antiviral: -63; MARV entry inh: inactive

How did CCOc1ccc(CNC(=O)C2Cc3cc(S(=O)(=O)N4CCCCCC4)ccc3N2C(C)=O)cc1 (stereo not drawn) do in these assays?
LASV entry inh: inactive; FMDV antiviral: inactive; HCMV antiviral: inactive; MARV entry inh: inactive

What do the screens show for `N#Cc1ccc(OCc2nnc(SCC(=O)N3CCCc4ccccc43)n2-c2ccccc2)cc1`?
LASV entry inh: 25.9µM; SARS PLpro yeast: inactive; FMDV antiviral: inactive; HCV inh: inactive; HCMV antiviral: inactive; MARV entry inh: 18.3µM

What do the screens show for `CCc1nc2nc(C)cc(Nc3cc(C)ccc3C)n2n1`?
LASV entry inh: inactive; FMDV antiviral: inactive; HCMV antiviral: inactive; MARV entry inh: inactive

How did Fc1ccc(CCNc2ncnc3[nH]ncc23)cc1 do in these assays?
LASV entry inh: inactive; FMDV antiviral: inactive; HCV inh: inconclusive; HCMV antiviral: inactive; MARV entry inh: inactive

How did Cc1ccc(-c2csc(NC(=O)c3ccc(-c4ccccc4)cc3)n2)o1 do in these assays?
SARS PLpro yeast: inactive; FMDV antiviral: inactive; HCV inh: 8.9µM

How did COc1cccc2cc(C(C)N(CCCN3CCOCC3)C(=S)Nc3cc(C)cc(C)c3)oc12 (stereo not drawn) do in these assays?
LASV entry inh: inactive; SARS PLpro yeast: inactive; FMDV antiviral: inactive; HCV inh: inactive; HCMV antiviral: inactive; MARV entry inh: inconclusive

What do the screens show for `CN1/C(=C/c2cc[n+](C)c3ccccc23)C=Cc2ccccc21`?
LASV entry inh: inconclusive; SARS PLpro yeast: inactive; FMDV antiviral: 14µM; HCV inh: inconclusive; MARV entry inh: 4µM

What do the screens show for `CCCn1c2ccccc2c2cnn(CC(=O)NC3CCC(C)CC3)c(=O)c21` (stereo not drawn)?
LASV entry inh: inactive; SARS PLpro yeast: inactive; FMDV antiviral: inactive; HCV inh: inactive; HCMV antiviral: inactive; MARV entry inh: inactive

What do the screens show for `CCN(CC)C(=O)c1ccc(NC(=O)CCn2nc(-c3ccc(C)cc3)c3ccccc3c2=O)cc1`?
LASV entry inh: inconclusive; FMDV antiviral: inconclusive; HCMV antiviral: -65.4; MARV entry inh: inconclusive

How did COc1ccc(-c2ccc3[nH]c4c(c3c2)CCN2C(=O)[C@@H]([C@H](C)O)[C@@H](N(C)C(=O)Nc3cc(Cl)cc(Cl)c3)C[C@@H]42)cc1 do in these assays?
FMDV antiviral: inactive; HCMV antiviral: inactive

What do the screens show for `CCOC(=O)c1sc2nc(C)cc(-c3ccccc3)c2c1N`?
LASV entry inh: inactive; SARS PLpro yeast: inactive; FMDV antiviral: inactive; HCV inh: inconclusive; HCMV antiviral: inconclusive; MARV entry inh: inactive

What do the screens show for `NNC(=O)C1C(O)CCC2CN3CCc4c([nH]c5ccccc45)C3CC21` (stereo not drawn)?
LASV entry inh: inactive; FMDV antiviral: inactive; HCV inh: inactive; HCMV antiviral: -100; MARV entry inh: inconclusive

What do the screens show for `Cc1c(C2Nc3ccccc3C2C)[nH]c2ccccc12` (stereo not drawn)?
HCMV antiviral: -85

Results for Cc1ccsc1C(=O)Nc1cc(C(C)(C)C)nn1-c1ccccc1 ?
LASV entry inh: inactive; SARS PLpro yeast: inactive; FMDV antiviral: inactive; HCV inh: inconclusive; HCMV antiviral: -110; MARV entry inh: inactive

What do the screens show for `COCc1nn2cc(-c3ccc(C)cc3)nc2s1`?
LASV entry inh: inactive; FMDV antiviral: inactive; HCMV antiviral: inactive; MARV entry inh: inconclusive

How did C[N+]1(CCNC(=O)/C=N\O)CCCCC1 do in these assays?
MARV entry inh: inactive

Results for Cc1ccccc1C(=O)Nc1ccc2nc(Nc3cccc(C(F)(F)F)c3)cc(C)c2c1 ?
LASV entry inh: inactive; FMDV antiviral: inconclusive; HCMV antiviral: inactive

Results for CCOc1ccc(N2C(=O)N(Cc3ccc(C)cc3C)c3ccccc3S2(=O)=O)cc1 ?
LASV entry inh: inactive; FMDV antiviral: inactive; HCMV antiviral: inactive

Results for CCOC(=O)[C@]12Cc3cc(OC)ccc3[C@H]1N(C1CCCCC1)C(=O)c1cc(OC)ccc12 ?
FMDV antiviral: 13µM; HCMV antiviral: -98

Results for COc1ccc(CCn2c(=N)c(C(=O)NC3CCCC3)cc3c(=O)n4ccccc4nc32)cc1 ?
LASV entry inh: inactive; SARS PLpro yeast: inactive; FMDV antiviral: inactive; HCV inh: inconclusive; HCMV antiviral: -101.2; MARV entry inh: inactive

Results for Clc1ccc(-c2c[n+](Cc3ccc(Br)cc3)c3n2CCCCC3)cc1 ?
LASV entry inh: inactive; SARS PLpro yeast: inactive; FMDV antiviral: inactive; HCV inh: inactive; HCMV antiviral: -68; MARV entry inh: inconclusive

How did Cc1ccc(C(C(=O)NC2CCCCC2)N(CC2CCCO2)C(=O)CCCC(=O)Nc2ccccn2)cc1 (stereo not drawn) do in these assays?
LASV entry inh: inconclusive; SARS PLpro yeast: inactive; FMDV antiviral: inactive; HCV inh: inactive; HCMV antiviral: -71.5; MARV entry inh: inactive

Results for C=C(C)COc1ccc(-c2n[nH]c(C)c2-c2ccc(Br)cc2)c(O)c1 ?
LASV entry inh: 0.366µM; SARS PLpro yeast: inactive; HCV inh: inconclusive; HCMV antiviral: -76.6; MARV entry inh: inconclusive

Results for CNC(=S)NNC(=O)COc1cccc(C)c1C ?
LASV entry inh: inactive; SARS PLpro yeast: 10µM; FMDV antiviral: inactive; HCV inh: inactive; HCMV antiviral: inactive; MARV entry inh: inactive

How did O=C(C1CCN(S(=O)(=O)Cc2ccccc2)CC1)N1CCN(c2ccc(F)cc2)CC1 do in these assays?
LASV entry inh: inactive; FMDV antiviral: inactive; HCMV antiviral: inactive; MARV entry inh: inactive

How did CC(c1ccccc1)N(NC(=O)C(O)(c1ccccc1)c1ccccc1)C(=O)c1ccccc1 (stereo not drawn) do in these assays?
LASV entry inh: inactive; SARS PLpro yeast: inactive; FMDV antiviral: inactive; HCV inh: inconclusive; HCMV antiviral: -74; MARV entry inh: inconclusive

Results for O=C(C[n+]1cc(-c2ccccc2)n2c1CCCCC2)c1ccc(Cl)cc1 ?
LASV entry inh: inactive; SARS PLpro yeast: inactive; FMDV antiviral: inactive; HCV inh: inactive; HCMV antiviral: inactive; MARV entry inh: inactive

How did O=C(/C=C/c1ccccc1)NC(NC(=S)Nc1cccc(Cl)c1)C(Cl)(Cl)Cl (stereo not drawn) do in these assays?
LASV entry inh: 9.2µM; SARS PLpro yeast: inactive; FMDV antiviral: inactive; HCV inh: inconclusive; HCMV antiviral: -75; MARV entry inh: inconclusive

What do the screens show for `Cc1ccc(C2c3cccn3CCN2S(=O)(=O)c2ccc([N+](=O)[O-])cc2)cc1` (stereo not drawn)?
LASV entry inh: inconclusive; FMDV antiviral: inactive; HCMV antiviral: inactive
